Among the data in ChEMBL document CHEMBL1961873, “Compounds: GSK PKIS; Assays: Nanosyn kinase panel” (2012) are inhibition values, retold here.

In test [1] the target is Ribosomal protein S6 kinase alpha-6 (Homo sapiens) (UniProt Q9UK32). The following applies: at 1 µM.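 Also: each value is a mean inhibition of RSK4 from a GSK PKIS panel screen.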
In test [2] the target is T1, Serine/threonine-protein kinase Sgk1 (Homo sapiens) (UniProt O00141).
T1 sequence (whole entry): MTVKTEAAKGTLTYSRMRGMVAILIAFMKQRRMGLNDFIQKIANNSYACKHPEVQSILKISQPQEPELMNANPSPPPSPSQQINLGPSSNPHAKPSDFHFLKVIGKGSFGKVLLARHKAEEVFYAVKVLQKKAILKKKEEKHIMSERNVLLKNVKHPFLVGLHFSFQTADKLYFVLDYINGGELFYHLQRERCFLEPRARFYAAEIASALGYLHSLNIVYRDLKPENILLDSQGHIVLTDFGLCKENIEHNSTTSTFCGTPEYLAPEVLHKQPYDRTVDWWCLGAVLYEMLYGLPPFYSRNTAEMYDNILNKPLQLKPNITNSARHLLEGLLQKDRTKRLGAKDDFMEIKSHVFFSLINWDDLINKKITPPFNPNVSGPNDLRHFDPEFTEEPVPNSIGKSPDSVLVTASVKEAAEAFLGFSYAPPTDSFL
The following applies: at 0.1 µM.

Test [3] addresses T1, Serine/threonine-protein kinase Sgk1 (Homo sapiens). The following applies: at 1 µM.
In test [4] the target is T2, Serine/threonine-protein kinase Sgk2 (Homo sapiens) (UniProt Q9HBY8).
T2 sequence (whole entry): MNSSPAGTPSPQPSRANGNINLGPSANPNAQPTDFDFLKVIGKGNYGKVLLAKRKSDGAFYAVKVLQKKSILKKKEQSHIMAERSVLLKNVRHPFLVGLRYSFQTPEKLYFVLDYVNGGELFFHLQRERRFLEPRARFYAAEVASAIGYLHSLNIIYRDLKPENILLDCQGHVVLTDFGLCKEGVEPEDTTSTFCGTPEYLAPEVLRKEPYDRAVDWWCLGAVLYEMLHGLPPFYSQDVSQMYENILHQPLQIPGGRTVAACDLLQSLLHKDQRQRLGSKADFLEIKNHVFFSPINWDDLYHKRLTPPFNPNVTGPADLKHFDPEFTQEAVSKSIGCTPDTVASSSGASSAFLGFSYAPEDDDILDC
The note with it: at 0.1 µM.

Test [5] has as its target T2, Serine/threonine-protein kinase Sgk2 (Homo sapiens). The note with it: at 1 µM.
The target in test [6] is T3, Serine/threonine-protein kinase Sgk3 (Homo sapiens) (UniProt Q96BR1).
T3 sequence (whole entry): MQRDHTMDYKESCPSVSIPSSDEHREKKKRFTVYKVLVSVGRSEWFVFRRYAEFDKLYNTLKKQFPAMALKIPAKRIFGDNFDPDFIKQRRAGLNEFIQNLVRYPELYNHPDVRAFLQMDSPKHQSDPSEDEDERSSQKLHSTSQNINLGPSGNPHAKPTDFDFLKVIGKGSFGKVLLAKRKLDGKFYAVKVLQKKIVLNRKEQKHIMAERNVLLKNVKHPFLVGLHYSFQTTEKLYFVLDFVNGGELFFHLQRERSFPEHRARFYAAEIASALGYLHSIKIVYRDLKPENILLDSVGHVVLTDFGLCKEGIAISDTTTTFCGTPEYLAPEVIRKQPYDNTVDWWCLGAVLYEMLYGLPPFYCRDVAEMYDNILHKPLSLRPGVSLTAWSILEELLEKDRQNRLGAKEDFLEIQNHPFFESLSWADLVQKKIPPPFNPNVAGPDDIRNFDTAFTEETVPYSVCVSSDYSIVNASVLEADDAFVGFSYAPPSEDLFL
The note with it: at 0.1 µM.

Test [7] deals with T3, Serine/threonine-protein kinase Sgk3 (Homo sapiens). The following applies: at 1 µM.
Test [8] has as its target 5'-AMP-activated protein kinase catalytic subunit alpha-1 (Homo sapiens) (UniProt Q13131). The note with it: at 0.1 µM.
The target is the same in test [9]. The note with it: at 1 µM.
For test [10], the target named is 5'-AMP-activated protein kinase catalytic subunit alpha-2 (Homo sapiens) (UniProt P54646). The following applies: at 0.1 µM.
Sequence of 5'-AMP-activated protein kinase catalytic subunit alpha-2 (Homo sapiens) (P54646 whole entry, looked up): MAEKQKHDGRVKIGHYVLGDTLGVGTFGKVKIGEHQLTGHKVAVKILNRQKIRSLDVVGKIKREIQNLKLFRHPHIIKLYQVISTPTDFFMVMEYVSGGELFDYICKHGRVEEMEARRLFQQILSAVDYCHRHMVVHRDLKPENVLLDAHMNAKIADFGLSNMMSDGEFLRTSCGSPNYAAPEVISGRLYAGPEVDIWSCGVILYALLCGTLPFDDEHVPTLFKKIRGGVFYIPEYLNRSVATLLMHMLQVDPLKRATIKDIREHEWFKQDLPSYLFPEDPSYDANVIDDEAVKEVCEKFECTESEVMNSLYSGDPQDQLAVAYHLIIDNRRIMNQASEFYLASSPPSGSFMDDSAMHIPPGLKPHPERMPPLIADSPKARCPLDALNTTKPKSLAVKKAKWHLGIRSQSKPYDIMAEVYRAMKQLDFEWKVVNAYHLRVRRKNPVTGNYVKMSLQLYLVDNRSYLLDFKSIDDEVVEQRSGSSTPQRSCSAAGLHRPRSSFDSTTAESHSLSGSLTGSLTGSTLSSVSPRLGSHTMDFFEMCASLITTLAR
Test [11] has the same target. The note with it: at 1 µM.
Test [12] addresses T4, NUAK family SNF1-like kinase 1 (Homo sapiens) (UniProt O60285).
T4 sequence (whole entry): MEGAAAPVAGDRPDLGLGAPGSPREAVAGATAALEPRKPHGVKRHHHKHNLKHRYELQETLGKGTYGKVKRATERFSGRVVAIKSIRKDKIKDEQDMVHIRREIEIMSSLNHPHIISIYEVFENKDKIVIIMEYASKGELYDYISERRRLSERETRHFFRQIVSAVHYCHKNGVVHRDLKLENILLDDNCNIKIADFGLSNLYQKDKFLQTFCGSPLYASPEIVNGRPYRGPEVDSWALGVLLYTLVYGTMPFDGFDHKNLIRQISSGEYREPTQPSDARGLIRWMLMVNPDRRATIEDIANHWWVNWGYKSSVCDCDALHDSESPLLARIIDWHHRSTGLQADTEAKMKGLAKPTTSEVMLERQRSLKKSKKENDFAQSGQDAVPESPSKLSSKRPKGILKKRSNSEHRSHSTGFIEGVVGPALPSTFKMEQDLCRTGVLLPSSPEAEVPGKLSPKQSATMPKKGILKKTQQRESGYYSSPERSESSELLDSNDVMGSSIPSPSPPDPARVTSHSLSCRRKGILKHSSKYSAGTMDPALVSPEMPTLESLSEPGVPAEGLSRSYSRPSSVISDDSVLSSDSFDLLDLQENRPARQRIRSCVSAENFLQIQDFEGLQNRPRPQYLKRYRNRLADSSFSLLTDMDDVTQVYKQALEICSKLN
The following applies: at 0.1 µM.

Test [13] addresses T4, NUAK family SNF1-like kinase 1 (Homo sapiens). The following applies: at 1 µM.
Test [14] has as its target T5, Serine/threonine-protein kinase BRSK1 (Homo sapiens) (UniProt Q8TDC3).
T5 sequence (whole entry): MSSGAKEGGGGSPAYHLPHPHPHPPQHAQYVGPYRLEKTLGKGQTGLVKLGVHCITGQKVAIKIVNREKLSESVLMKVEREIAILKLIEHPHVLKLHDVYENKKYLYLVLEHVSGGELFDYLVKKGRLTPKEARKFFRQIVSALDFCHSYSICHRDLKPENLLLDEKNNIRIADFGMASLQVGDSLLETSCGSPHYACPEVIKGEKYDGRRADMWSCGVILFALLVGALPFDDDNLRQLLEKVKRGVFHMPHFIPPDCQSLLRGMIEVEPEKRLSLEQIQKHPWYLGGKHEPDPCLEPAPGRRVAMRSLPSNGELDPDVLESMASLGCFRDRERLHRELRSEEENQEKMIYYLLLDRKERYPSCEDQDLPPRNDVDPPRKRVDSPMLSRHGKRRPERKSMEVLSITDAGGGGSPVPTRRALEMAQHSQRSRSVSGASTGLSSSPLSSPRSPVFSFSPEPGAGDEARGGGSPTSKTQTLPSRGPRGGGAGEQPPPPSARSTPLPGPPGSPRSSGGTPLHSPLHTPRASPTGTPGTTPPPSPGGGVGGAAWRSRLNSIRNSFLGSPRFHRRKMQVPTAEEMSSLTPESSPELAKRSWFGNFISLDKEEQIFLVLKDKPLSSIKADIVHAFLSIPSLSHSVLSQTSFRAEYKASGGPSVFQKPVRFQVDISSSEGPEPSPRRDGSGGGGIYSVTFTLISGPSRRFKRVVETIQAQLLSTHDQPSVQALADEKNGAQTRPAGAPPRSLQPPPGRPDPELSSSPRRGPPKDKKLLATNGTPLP
The following applies: at 0.1 µM.

Test [15] deals with T5, Serine/threonine-protein kinase BRSK1 (Homo sapiens). The note with it: at 1 µM.
The target in test [16] is T6, Serine/threonine-protein kinase BRSK2 (Homo sapiens) (UniProt Q8IWQ3).
T6 sequence (whole entry): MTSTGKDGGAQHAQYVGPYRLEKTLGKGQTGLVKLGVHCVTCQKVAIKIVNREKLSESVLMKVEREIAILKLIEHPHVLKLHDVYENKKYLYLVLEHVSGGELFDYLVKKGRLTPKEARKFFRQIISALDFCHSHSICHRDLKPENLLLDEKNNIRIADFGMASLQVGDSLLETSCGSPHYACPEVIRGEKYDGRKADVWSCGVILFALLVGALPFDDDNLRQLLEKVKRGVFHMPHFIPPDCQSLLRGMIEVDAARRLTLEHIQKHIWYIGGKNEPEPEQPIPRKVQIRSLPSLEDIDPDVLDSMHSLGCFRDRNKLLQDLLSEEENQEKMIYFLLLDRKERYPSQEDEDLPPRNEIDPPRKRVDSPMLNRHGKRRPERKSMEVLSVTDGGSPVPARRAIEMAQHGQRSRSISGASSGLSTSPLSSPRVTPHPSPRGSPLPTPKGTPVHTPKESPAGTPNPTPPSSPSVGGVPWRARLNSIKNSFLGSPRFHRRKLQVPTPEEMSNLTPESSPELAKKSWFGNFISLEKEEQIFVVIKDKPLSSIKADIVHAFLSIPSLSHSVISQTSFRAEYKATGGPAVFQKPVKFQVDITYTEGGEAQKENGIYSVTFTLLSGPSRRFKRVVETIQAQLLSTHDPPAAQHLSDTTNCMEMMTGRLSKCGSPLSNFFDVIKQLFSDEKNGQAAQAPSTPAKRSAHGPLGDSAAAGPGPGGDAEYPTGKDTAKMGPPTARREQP
The note with it: at 0.1 µM.

In test [17] the target is T6, Serine/threonine-protein kinase BRSK2 (Homo sapiens). The following applies: at 1 µM.
The target of test [18] is Calcium/calmodulin-dependent protein kinase type 1D (Homo sapiens) (UniProt Q8IU85). The note with it: at 0.1 µM.
Sequence of Calcium/calmodulin-dependent protein kinase type 1D (Homo sapiens) (Q8IU85 whole entry, looked up): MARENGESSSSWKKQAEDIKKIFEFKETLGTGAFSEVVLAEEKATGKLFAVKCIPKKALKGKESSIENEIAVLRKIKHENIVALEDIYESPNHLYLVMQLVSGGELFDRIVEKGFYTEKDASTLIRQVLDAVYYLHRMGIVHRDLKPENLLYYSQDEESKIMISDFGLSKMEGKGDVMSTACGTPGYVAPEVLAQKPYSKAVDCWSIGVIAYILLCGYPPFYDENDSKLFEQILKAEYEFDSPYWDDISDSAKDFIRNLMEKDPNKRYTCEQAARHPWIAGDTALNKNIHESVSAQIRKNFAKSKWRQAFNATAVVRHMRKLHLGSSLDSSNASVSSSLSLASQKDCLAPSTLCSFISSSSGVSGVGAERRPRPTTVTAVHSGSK
The target is the same in test [19]. The following applies: at 1 µM.
Test [20] has as its target Calcium/calmodulin-dependent protein kinase type II subunit alpha (Homo sapiens) (UniProt Q9UQM7). The note with it: at 0.1 µM.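 Also: reported values are averages (mean inhibition of CAMK2A).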

Sequence of Calcium/calmodulin-dependent protein kinase type II subunit alpha (Homo sapiens) (Q9UQM7 whole entry): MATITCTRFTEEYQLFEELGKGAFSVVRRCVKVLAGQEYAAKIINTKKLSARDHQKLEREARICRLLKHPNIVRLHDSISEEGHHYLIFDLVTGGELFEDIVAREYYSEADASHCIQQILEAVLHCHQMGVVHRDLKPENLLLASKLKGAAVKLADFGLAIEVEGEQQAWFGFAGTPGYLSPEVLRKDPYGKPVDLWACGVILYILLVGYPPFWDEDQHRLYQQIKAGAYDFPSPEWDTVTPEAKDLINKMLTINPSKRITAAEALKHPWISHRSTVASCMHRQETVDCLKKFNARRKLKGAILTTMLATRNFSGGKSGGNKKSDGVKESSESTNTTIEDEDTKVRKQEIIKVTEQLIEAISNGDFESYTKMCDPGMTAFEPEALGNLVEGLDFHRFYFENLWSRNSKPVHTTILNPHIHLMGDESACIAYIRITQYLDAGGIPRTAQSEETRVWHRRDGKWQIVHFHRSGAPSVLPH
Sequence of 5'-AMP-activated protein kinase catalytic subunit alpha-1 (Homo sapiens) (Q13131 whole entry, looked up): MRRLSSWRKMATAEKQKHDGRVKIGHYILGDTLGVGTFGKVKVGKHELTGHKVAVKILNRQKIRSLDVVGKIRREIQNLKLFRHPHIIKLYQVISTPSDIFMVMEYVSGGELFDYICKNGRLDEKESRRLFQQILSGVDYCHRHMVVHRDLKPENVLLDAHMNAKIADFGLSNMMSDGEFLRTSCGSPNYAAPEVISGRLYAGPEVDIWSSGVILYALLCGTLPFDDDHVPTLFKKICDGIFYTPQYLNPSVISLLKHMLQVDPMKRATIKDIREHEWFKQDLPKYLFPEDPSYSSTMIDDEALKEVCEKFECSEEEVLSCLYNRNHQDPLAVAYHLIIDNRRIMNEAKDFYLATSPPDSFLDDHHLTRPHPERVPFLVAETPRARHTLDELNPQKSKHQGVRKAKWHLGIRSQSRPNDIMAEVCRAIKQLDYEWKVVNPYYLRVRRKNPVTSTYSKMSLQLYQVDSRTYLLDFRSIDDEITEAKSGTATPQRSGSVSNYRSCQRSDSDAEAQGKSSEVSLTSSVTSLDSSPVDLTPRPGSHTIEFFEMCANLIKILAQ
Sequence of Ribosomal protein S6 kinase alpha-6 (Homo sapiens) (Q9UK32 whole entry): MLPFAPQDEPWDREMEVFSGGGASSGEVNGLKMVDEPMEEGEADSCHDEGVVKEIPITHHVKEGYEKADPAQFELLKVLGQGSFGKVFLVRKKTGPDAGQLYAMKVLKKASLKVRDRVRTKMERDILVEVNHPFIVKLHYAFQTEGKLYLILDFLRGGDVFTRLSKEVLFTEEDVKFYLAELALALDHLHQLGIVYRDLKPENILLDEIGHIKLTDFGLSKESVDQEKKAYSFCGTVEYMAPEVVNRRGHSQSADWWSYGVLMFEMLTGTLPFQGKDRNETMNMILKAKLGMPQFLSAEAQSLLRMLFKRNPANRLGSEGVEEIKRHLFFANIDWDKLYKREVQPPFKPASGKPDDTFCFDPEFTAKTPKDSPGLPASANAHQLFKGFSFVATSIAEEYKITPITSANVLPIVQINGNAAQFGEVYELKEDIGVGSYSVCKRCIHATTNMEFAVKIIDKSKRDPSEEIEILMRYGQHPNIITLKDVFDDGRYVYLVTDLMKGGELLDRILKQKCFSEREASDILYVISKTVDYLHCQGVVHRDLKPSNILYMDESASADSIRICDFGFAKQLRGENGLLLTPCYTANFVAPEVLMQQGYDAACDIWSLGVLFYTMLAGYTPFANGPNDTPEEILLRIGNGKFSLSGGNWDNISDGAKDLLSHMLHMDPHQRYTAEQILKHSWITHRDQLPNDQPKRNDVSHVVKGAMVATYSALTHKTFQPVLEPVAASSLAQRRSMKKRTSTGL

As to `Cc1ccc2c(-c3ccnc(Nc4ccc5c(c4)OCCO5)n3)c(-c3ccc(C(F)(F)F)cc3)nn2n1`, the inhibition was 0.44% in test [1]; 0.85% in test [2]; 1.65% in [3]; -0.62% in test [4]; -1.7% in test [5]; 0.16% in test [6]. The inhibition in test [7] is -1.14%; in [8] it was 0.51%; in [9] it was 3.23%; in [10], 0.13%; in test [11], 1.71%; in test [12], -1.23%. For the same molecule, the inhibition was 1.59% in test [13]; -0.85% in [14]; 1.31% in test [15]; 0.24% in test [16]; 0.79% in test [17]; 0.52% in test [18]. Moreover, the results for the inhibition in [19] and in [20] were 9.99% and 0.68%, respectively.

For the molecule `CS(=O)(=O)CCNCc1nc(-c2ccc3ncnc(Nc4ccc(OCc5cccc(C(F)(F)F)c5)cc4)c3c2)cs1`, the inhibition in test [1] is 0.37%; in test [2] it was -0.21%; in test [3], -1.85%; in [4], 3.52%; in [5] it was 2.19%; in test [6], 1.04%. Also, the inhibition in test [7] was determined as 1.17%; in [8] it was 1.78%; in test [9], 2.03%; in test [10], 3.05%; in test [11] it was 2.15%; in [12], 0.06%. For the same molecule, the inhibition in test [13] is 2.2%; in [14] it was 2.31%; in [15], -0.57%; in [16] it was 0.24%; in test [17], 1.3%; in test [18], -0.5%. Also, the inhibition in test [19] was 2.37%; in test [20] it was 1.59%.

For the molecule `Cc1cc(-c2ccccn2)cc(C)c1/C=C/c1cncc(-c2nn[nH]n2)c1`, the inhibition in test [1] is 1.31%; in test [2], 0.67%; in [3] it was 1.66%; in test [4], 3.28%; in [5] it was -0.92%; in test [6], 4.48%. Moreover, the inhibition in [7] came to 2.45%; in [8] it was 0.33%; in test [9], 3.53%; in test [10] it was 6.43%; in test [11] it was 3.78%; in test [12] it was 2.95%. For the same molecule, the inhibition in [13] was 6.85%; in test [14], 2.2%; in test [15] it was -0.86%; in [16], 1.67%; in test [17], 3.37%; in test [18], 0.06%. Further, the inhibition amounted to 0.67% in test [19] and 2.42% in [20].

Turning to `O=S(=O)(CCOCc1ccc(-c2ccc3ncnc(Nc4ccc(OCc5cccc(F)c5)c(Cl)c4)c3c2)o1)c1ccccc1`, the inhibition in [1] was -0.62%; in [2], 1.34%; in test [3], 2.27%; in test [4], 3.28%; in test [5], -0.92%; in test [6], 3.38%. Also, the inhibition in [7] is 1.38%; in test [8], -0.69%; in [9], 1.2%; in [10], 4.55%; in [11], 1.68%; in [12], -2.09%. In addition, the inhibition is -0.72% in test [13]; -0.74% in [14]; 1.37% in test [15]; 1.25% in test [16]; 2.98% in test [17]; 0% in [18]. Moreover, the results for the inhibition in test [19] and in test [20] were 0.46% and -0.52%, respectively.

What is called inhibition is the drop in the measured response relative to a control, in per cent.
